Some structures have more than one record in an assay (separate samples or runs), and their calls can disagree. Calls of active or inactive are those of the source. Rule for the calls: active = hit-call score of the fitted dose curve at least 0.9, where 1 is the maximum; inactive = score below 0.9.

This assay can be described thus: STM_H9_OrnithineISnorm_perc: Stemina devTOX quickPredict H9 human embryonic stem cell (hESC)-based Assay for Ornithine (ORN) Metabolite Biomarker, Normalized (AID 2283712).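 Note: ornithine released into spent medium during last day measured by mass spectrometry.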 An excerpt: STM_H9_secretome utilizes undifferentiated H9 cells to measure relative changes in two metabolites, ornithine (ORN) and cystine (CYSS) in the secretome, targeting a critical drop in the ORN/CYSS ratio as a biomarker for developmental toxicity.STM_H9_OrnithineISnorm is one of 10 components calculated in the STM_H9_secretome assay. It measures the integrated area of the endogenous ornithine normalized to the spiked-in isotopically labeled standard and to the median value of the 0.1% DMSO neutral control treatment using UPLC-HRMS technology.Data from the assay component STM_H9_OrnithineISnorm_perc was analyzed at the assay endpoint STM_H9_OrnithineISnorm_perc in the positive analysis fitting direction relative to DMSO as the negative control and baseline of activity. Using a type of binding reporter, gain or loss-of-signal activity can be used to understand relative metabolite change.
H9 hESCs maintained in a pluripotent state were exposed to test compound for 72h with chemical replenishment with media replacement every 24h. Cell-conditioned media from the final 24-h treatment period was collected for analysis of the targeted biomarker, and cell viability of the corresponding cell layer was assessed. The chemical library was tested in blinded fashion. Each test plate included 1uM Methotrexate (MTX; Selleck Chemicals, Houston, Texas) as a positive reference, 5 nM MTX as a negative reference, 0.1% DMSO as the neutral (vehicle) control, and sample-level media blanks.H9 cell-conditioned media from the final 24-h treatment period was collected for analysis of the targeted biomarker and cell viability was measured from the corresponding cell layer. Cell viability was measured using the CellTiter-Fluor assay (Promega, Madison, Wisconsin) based on proteolytic cleavage of a substrate to fluorescent signal proportional to the number of living cells. The cell viability Relative Fluorescence Unit (RFU) was background corrected and normalized to mean RFU of the neutral control (0.1% DMSO). The collected H9-cell-conditioned media samples were processed for targeted biomarker analysis as described (Palmer et al., 2013). Briefly, spent media samples were deproteinized (40% acetonitrile) and processed for UPLC-HRMS. Data acquisition was performed using 4 separate UPLC-HRMS systems, consisting of an Agilent 1290 Infinity LC system (Agilent Technologies) interfaced with an Agilent high-resolution mass spectrometer (models G6520A, G6520B, G6530A, and G6224A). A Waters Acquity UPLC BEH Amide column (2.1mm x 50mm, 1.7lm particle size; Waters, Milford, Massachusetts) maintained at 40C was applied for separation of metabolites using a 6.5min solvent gradient with 0.1% formic acid in water and 0.1% formic acid in acetonitrile (1.0ml/min flow rate). Data were acquired using MassHunter Acquisition software (version B 04.00, Agilent Technologies). The extracted ion chromatogram (EIC) areas for ORN, CYSS, and their respective spike-in C13-standards were determined using the Agilent MassHunter Quantitative Analysis software, version B.05.00 or newer (Agilent Technologies), and data were normalized as described in Palmer et al. (2017).
As for `Cc1nn(-c2cc(NS(C)(=O)=O)c(Cl)cc2Cl)c(=O)n1C(F)F`, the AC50 – broadly, the midpoint of the concentration-response curve, whichever way the signal moves – is 0.114 µM (active). In the case of `O=[N+]([O-])c1cc(C(F)(F)F)c(Cl)c([N+](=O)[O-])c1Nc1ncc(C(F)(F)F)cc1Cl`, the AC50 is 15.5 µM (active). Turning to `CCNc1nc(Cl)nc(NC(C)(C)C#N)n1`, the outcome was inactive. For `C=C(C)[C@H]1Cc2c(ccc3c2O[C@@H]2COc4cc(OC)c(OC)cc4[C@@H]2C3=O)O1`, the AC50 was 0.347 µM (active). As to `CON=C(C(=O)OC)c1ccccc1CON=C(C)c1cccc(C(F)(F)F)c1`, the outcome was inactive. Take `CC(C1CC1)C(O)(Cn1cncn1)c1ccc(Cl)cc1` (configuration not stated): the AC50 is 50 µM (active). As to `CCCCOC(=O)[C@@H](C)Oc1ccc(Oc2ccc(C#N)cc2F)cc1`, the AC50 was 85.7 µM (active). For `COc1ccc(C(=CC(=O)N2CCOCC2)c2ccc(Cl)cc2)cc1OC`, the AC50 is 0.119 µM (active).

Consider `C[N+]1(C)CCCCC1`, for which the result was inactive. On the same count and under the same terms, to `CNc1cnn(-c2cccc(C(F)(F)F)c2)c(=O)c1Cl` belongs “inactive”. `N#CSCSC#N`: the AC50 is 20.5 µM (active).

In the case of `CC1=NNC(=O)N(/N=C/c2cccnc2)C1`, the result was inactive. As for `CN(C)[C@@H]1C(=O)C(C(N)=O)=C(O)[C@@]2(O)C(=O)C3=C(O)c4c(O)cccc4[C@@](C)(O)[C@H]3[C@H](O)[C@@H]12`, the result was inactive and the AC50 is 50 µM (active). For the molecule `CSc1nc(NC(C)C)nc(NC(C)C)n1`, the AC50 is 0.22 µM (active). For `CN(C)C(=O)Nc1cccc(C(F)(F)F)c1`, the outcome was inactive. For the molecule `CC(C)[C@H](C(=O)O[C@H](C#N)c1cccc(Oc2ccccc2)c1)c1ccc(Cl)cc1`, the concentration at half-maximal activity (AC50) was 50 µM (active).

For the molecule `S=C1NCCN1`, the outcome was inactive. Turning to `FC(F)C(F)(F)OCC(Cn1cncn1)c1ccc(Cl)cc1Cl` (configuration not stated), the outcome was inactive. Consider `CCOP(=S)(OCC)Oc1cc(C)nc(C(C)C)n1`, for which the concentration at half-maximal activity (AC50) is 79.1 µM (active). For `CSc1nnc(C(C)(C)C)c(=O)n1N`, the AC50 is 0.0961 µM (active). On the same count and under the same terms, the result for `CC(COc1ccc(Oc2ccccc2)cc1)Oc1ccccn1` (configuration not stated) reads 70.3 µM (active); that for `CCC(=NOC/C=C/Cl)C1=C(O)CC(C2CCOCC2)CC1=O` (configuration not stated), 0.0699 µM (active). Consider `Cc1ccn2nc(S(=O)(=O)Nc3c(F)cccc3F)nc2n1`, for which the result was inactive. As to `C[Si](Cn1cncn1)(c1ccc(F)cc1)c1ccc(F)cc1`, the concentration at half-maximal activity (AC50) was 76.6 µM (active). In the case of `CCOP(=S)(OCC)Oc1ccc2c(C)c(Cl)c(=O)oc2c1`, the AC50 is 50 µM (active). Take `CCOP(=S)(OCC)SCCSCC`: the AC50 is 72.2 µM (active).

The values above are taken from PubChem BioAssay (EPA / NIEHS).
